Laboratory results published in PubChem BioAssay (NCATS).
Results filed as inconclusive are left out. Active and inactive are the calls of the source. Calls follow the shape of the dose curve; as a rule, active = well fitted curve in the direction sought with a large enough effect; inconclusive = small, poorly fitted or top-dose-only effect, or another doubt; inactive = no such curve, though single readings can be large; an effect the other way counts as inactive or inconclusive.

How the values were obtained:
[1] = Drug repurposing screens with cells derived from glioblastoma tumor samples (AID 1345199); conditions: GBM patient neurospheres viability, ATP luminescence, 48 h; also: nearly all actives have a fitted effect of over 40% in size; also: potency is read from the fitted curve at half-maximal effect
In short: (§1)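 Four patient lines of CD133+ GBM neurospheres were screened at several concentrations; hits were retested in those lines plus three slower-growing GBM lines, using 48-hour treatment and ATP-based viability.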

[2] = system: Tov-21-G; assay: Primary qHTS to identify gynecologic anti-cancer compounds using libraries of approved drugs and bioactive compounds (AID 1345084); conditions: Gynecologic cancer cell panel viability, ATPlite luminescence, 48 h; series mostly up to 57.5 µM; also: nearly all actives have a fitted effect of over 55% in size
In short: (§2)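 Measured: luminescence after ATPlite addition (15 min, RT). Exposure: 48 h, 37 C, 5% CO2.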

[3] = system: Tov112D; assay: as above; conditions: Gynecologic cancer cell panel viability, ATPlite luminescence, 48 h; series mostly up to 57.5 µM
In short: as §2

[4] = system: astro; assay: Drug repurposing screens with cells derived from glioblastoma tumor samples (AID 1345199); conditions: viability, ATP luminescence, 48 h; series mostly up to 45.9 µM; also: nearly all actives have a fitted effect of over 40% in size; also: potency is read from the fitted curve at half-maximal effect
In short: as §1

[5] = system: SKOV3; assay: Primary qHTS to identify gynecologic anti-cancer compounds using libraries of approved drugs and bioactive compounds (AID 1345084); conditions: Gynecologic cancer cell panel viability, ATPlite luminescence, 48 h; series mostly up to 57.5 µM; also: nearly all actives have a fitted effect of over 55% in size
In short: as §2

[6] = at 45.9 µM (top of the series), tumour line B
[7] = at 45.9 µM (top of the series), tumour line D
[8] = at 46.1 µM (top of the series), tumour line C
[9] = at 46 µM (top of the series), tumour line A
% is scaled to controls: 0 for no effect and ±100 for the full control effect.

CC(C)CN(C[C@@H](OP(=O)(O)O)[C@H](Cc1ccccc1)NC(=O)O[C@H]1CCOC1)S(=O)(=O)c1ccc(N)cc1
inactive: activity, negative = cell killing [1, 6] -7.11% | activity, negative = cell killing [1, 7] -11.4% | activity, negative = cell killing [1, 8] -18.7%

Cc1ccccn1
inactive: activity, negative = cell killing [1, 6] -10.1% | activity, negative = cell killing [1, 8] -22.4%

CCCCCCCCCCCC(=O)N(CCO)CCO
inactive: activity, negative = cell killing [1, 6] -26.4%

C/C(=C\C(=O)OCCCCCCCCC(=O)O)C[C@@H]1OC[C@H](C[C@@H]2O[C@H]2[C@@H](C)[C@H](C)O)[C@@H](O)[C@H]1O
inactive: Potency [2] | outcome [3] | activity, negative = cell killing [1, 6] -19.6% | activity, negative = cell killing [1, 7] -9.28% | activity, negative = cell killing [1, 8] -21.4% | Potency [4]

O=C(O)Cc1cc(I)c(Oc2ccc(O)c(I)c2)c(I)c1
inactive: outcome [5] | Potency [2] | outcome [3] | activity, negative = cell killing ([1]; at 20 µM (top of the series), tumour line C) -19.1% | activity, negative = cell killing ([1]; at 21.2 µM (top of the series), tumour line B) 6.94% | activity, negative = cell killing ([1]; at 21.2 µM (top of the series), tumour line D) 9.76% | activity, negative = cell killing ([1]; at 21.3 µM (top of the series), tumour line A) -9.11%

CC1CC(OC(=O)C(O)c2ccccc2)CC(C)(C)C1 (configuration not stated)
inactive: outcome [5] | Potency [2] | outcome [3] | activity, negative = cell killing [1, 6] -16.2% | activity, negative = cell killing [1, 7] 6.83% | activity, negative = cell killing [1, 8] -12.1% | Potency [4]

C[C@]12CC[C@@H]3c4ccc(OC(=O)c5ccccc5)cc4CC[C@H]3[C@@H]1CC[C@@H]2O
inactive: outcome [5] | Potency [2] | outcome [3] | activity, negative = cell killing [1, 6] -25.4% | activity, negative = cell killing [1, 8] -17.8%
active: Potency ([1]; tumour line A) 11.2 µM

C=C1CC[C@H](O)CC1=C/C=C1\CCC[C@]2(C)[C@@H]([C@H](C)CC[C@@H](O)C(C)(C)O)CC[C@@H]12
active: Potency ([1]; tumour line A) 8.91 µM
inactive: activity, negative = cell killing [1, 6] -20.7%

CC(C)(C)c1ccc(CN2CCN(C(c3ccccc3)c3ccc(Cl)cc3)CC2)cc1 (configuration not stated)
inactive: outcome [5] | Potency [2] | outcome [3]
active: Potency [4] 35.5 µM

O=P(O)(O)OP(=O)(O)O
inactive: activity, negative = cell killing [1, 6] -12.9% | activity, negative = cell killing [1, 7] -11% | activity, negative = cell killing [1, 8] -5.23%

CCN(CC)CCOCCOC(=O)C(CC)(CC)c1ccccc1
active: Potency ([1]; tumour line A) 1.41 µM | Potency ([1]; tumour line B) 14.1 µM | Potency ([1]; tumour line D) 8.91 µM
inactive: outcome [5] | Potency [2] | outcome [3] | activity, negative = cell killing [1, 8] -23.4%

CO[C@H]1C[C@@H]2CC[C@@H](C)[C@@](O)(O2)C(=O)C(=O)N2CCCC[C@H]2C(=O)O[C@H]([C@H](C)C[C@@H]2CC[C@@H](OC(=O)C(C)(CO)CO)[C@H](OC)C2)CC(=O)[C@H](C)/C=C(\C)[C@@H](O)[C@@H](OC)C(=O)[C@H](C)C[C@H](C)/C=C/C=C/C=C/1C
inactive: Potency [2] | outcome [3] | activity, negative = cell killing [1, 6] -14.4% | activity, negative = cell killing [1, 7] -16% | activity, negative = cell killing [1, 9] -25.2% | activity, negative = cell killing [1, 8] -22.5% | Potency [4]

Cc1c(Cl)cccc1Nc1ncccc1C(=O)O
inactive: activity, negative = cell killing [1, 6] -16.8% | activity, negative = cell killing [1, 7] -17%

CC(C)CCC[C@@H](C)[C@H]1CC[C@H]2[C@@H]3CC[C@@H]4C[C@H](O)CC[C@]4(C)[C@H]3CC[C@]12C
inactive: activity, negative = cell killing [1, 6] -2.13% | activity, negative = cell killing [1, 7] -20.8% | activity, negative = cell killing [1, 8] -6.49%

C=C1[C@@H]2CC[C@@H](C2)C1(C)C
inactive: activity, negative = cell killing [1, 6] -1.58% | activity, negative = cell killing [1, 7] -22%

CC(C)=CCC/C(C)=C/CC/C(C)=C/CC/C(C)=C/CC1=C(C)C(=O)c2ccccc2C1=O
active: Potency ([1]; tumour line A) 10 µM | Potency ([1]; tumour line C) 23.1 µM
inactive: activity, negative = cell killing [1, 6] -29.7%

C=CCCCCCCCCC(=O)OC
inactive: activity, negative = cell killing [1, 6] -4.31% | activity, negative = cell killing [1, 7] -1.83% | activity, negative = cell killing [1, 8] 7.19%

c1ccc2cc(C3=NCCN3)ccc2c1
inactive: activity, negative = cell killing [1, 6] -16.9% | activity, negative = cell killing [1, 7] -20.8% | activity, negative = cell killing [1, 8] -24%
active: Potency ([1]; tumour line A) 11.2 µM

CCCCCCCCCCCCCCCC(=O)OC[C@H](COP(=O)([O-])OCC[N+](C)(C)C)OC(=O)CCCCCCCCCCCCCCC
inactive: activity, negative = cell killing [1, 6] -12.1% | activity, negative = cell killing [1, 7] -1.49% | activity, negative = cell killing [1, 9] -32.2% | activity, negative = cell killing [1, 8] -17.2% | Potency [4]

CN(C)CCOc1ccc(/C(=C(/CCCl)c2ccccc2)c2ccccc2)cc1
inactive: activity, negative = cell killing [1, 8] -18.9%
active: Potency ([1]; tumour line A) 8.91 µM | Potency ([1]; tumour line D) 12.6 µM

CC(C)[C@@H](N)C(=O)O
inactive: activity, negative = cell killing [1, 6] -4.72% | activity, negative = cell killing [1, 7] -10.1% | activity, negative = cell killing [1, 9] -15.5% | activity, negative = cell killing [1, 8] -0.187%

NCC[C@H](O)C(=O)N[C@@H]1C[C@H](N)[C@@H](O[C@H]2O[C@H](CN)CC[C@H]2N)[C@H](O)[C@H]1O[C@H]1O[C@H](CO)[C@@H](O)[C@H](N)[C@H]1O
inactive: activity, negative = cell killing [1, 6] -11.6% | activity, negative = cell killing [1, 7] -8.34% | activity, negative = cell killing [1, 9] -19.6% | activity, negative = cell killing [1, 8] -19.9%

CCCC(=O)O
inactive: activity, negative = cell killing [1, 6] -1.41% | activity, negative = cell killing [1, 7] -13.2% | activity, negative = cell killing [1, 9] -10.6% | activity, negative = cell killing [1, 8] -26.8%
